# Values without a mark were called inactive. Results filed as inconclusive are left out. Where a call stands in place of a potency, no number is given. Activity calls are given as the source filed them. Calls come from the whole dose curve; as a rule, active = well fitted curve in the direction sought with a large enough effect; inconclusive = small, poorly fitted or top-dose-only effect, or another doubt; inactive = no such curve, though single readings can be large; an effect the other way counts as inactive or inconclusive. Where a SMILES comes first, the peptide text is derived from it. Bridges are numbered along the chain shown (N, C = ends).
# What was measured:
# [1] = molecular target: Glutathione peroxidase 1 (Homo sapiens) (UniProt P07203); assay: Primary qHTS Assay for Inhibitors of Recombinant Selenoprotein Glutathione Peroxidase 1 (GPX1) (AID 1845191); note: nearly all actives have a fitted effect of over 65% in size; note: potency is the fitted concentration of half-maximal effect
# Outline: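 10 nM GPX1 + cpd, 30 min RT; start w/ 1 mM GSH, 0.5 mM cumene hydroperoxide, 0.5 mM NADPH, 100 nM GR, 0.01% BSA; buffer 50 mM Tris-HCl pH 7.5, 2 mM EDTA, 150 mM NaCl; Fl 340/450, 0 & 15 min.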
# [2] = molecular target: Phospholipid hydroperoxide glutathione peroxidase GPX4 (Homo sapiens) (UniProt P36969); assay: Primary qHTS Assay for Inhibitors of Recombinant Selenoprotein Glutathione Peroxidase 4 (GPX4) (AID 1845192); note: nearly all actives have a fitted effect of over 65% in size; note: potency is the fitted concentration of half-maximal effect
# Outline: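 NADPH consumption, followed by fluorescence at 340/450 nm between 0 and 15 min, reports GPX4 activity via coupled glutathione reductase (100 nM). Enzyme 200 nM was pre-exposed to compound 30 min; 0.5 mM cumene hydroperoxide and 1 mM GSH served as substrates.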
# [3] = molecular target: Metallo-beta-lactamase type 2 (Klebsiella pneumoniae) (UniProt C7C422); assay: qHTS to identify inhibitors of the New Delhi Metallo-beta-lactamase (NDM): assay validation screen against the NCATS LOPAC Collection (AID 1794843);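 note: nitrocefin turnover by NDM-1 measured as 485 nm absorbance at plateau; series mostly up to about 38 µM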
# Outline: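 Enzyme 2 nM final, 50 mM HEPES pH 7.0, 1 uM ZnSO4, 0.01% Tween20; cpds in DMSO, preincub w/ enzyme; + nitrocefin (50 uM stock); A485 at plateau; no-enzyme column as blank.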
# [4] = molecular target: Luciferin 4-monooxygenase (Photinus pyralis) (UniProt P08659); assay: Primary firefly luciferase (FLuc) qHTS assay for identification of artifact compounds. (AID 1845220); note: series mostly up to about 54 µM; nearly all actives have a fitted effect of over 60% in size
# Outline: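 Compounds sat 15 min at room temperature with 10 uM luciferin and 10 uM ATP (pH 7.6 Tris acetate). Firefly luciferase (10 nM final) was then added, and luminescence was read 5 min later. Data normalized to no-enzyme and DMSO controls were Hill-fitted.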
# [5] = Primary fluorescence-based thiol-reactive (MSTI) qHTS assay for identification of artifact compounds. (AID 1845221);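 note: series mostly up to about 54 µM; thiol-reactive compounds lower the probe fluorescence signal; nearly all actives have a fitted effect of over 65% in size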
# Outline: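 Probe: MSTI 4 uM, PBS pH 7.4, 2% DMSO. Incubation 1 h, RT, light-protected. Readout fluorescence 525/598 nm.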
# [6] = tested on: Nanoluciferase (engineered Oplophorus gracilirostris luciferase); assay: Primary Nanoluciferase (NLuc) qHTS assay for identification of artifact compounds. (AID 1845222); note: series mostly up to about 54 µM
# Outline: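 Luminescence from secreted NLuc (filtered, 1:55-diluted S16 cell medium) read 5 min after Nano-Glo substrate; compounds preincubated 15 min, RT. Hill fits of inhibition normalized to DMSO and no-enzyme.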
# Sequence of Phospholipid hydroperoxide glutathione peroxidase GPX4 (Homo sapiens) (P36969 whole entry, looked up): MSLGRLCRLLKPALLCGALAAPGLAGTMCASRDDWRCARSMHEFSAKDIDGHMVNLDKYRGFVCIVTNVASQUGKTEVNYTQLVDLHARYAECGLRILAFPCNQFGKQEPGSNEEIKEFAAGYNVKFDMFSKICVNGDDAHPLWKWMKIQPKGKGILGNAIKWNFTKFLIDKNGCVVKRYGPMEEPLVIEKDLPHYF
# Sequence of Glutathione peroxidase 1 (Homo sapiens) (P07203 whole entry, looked up): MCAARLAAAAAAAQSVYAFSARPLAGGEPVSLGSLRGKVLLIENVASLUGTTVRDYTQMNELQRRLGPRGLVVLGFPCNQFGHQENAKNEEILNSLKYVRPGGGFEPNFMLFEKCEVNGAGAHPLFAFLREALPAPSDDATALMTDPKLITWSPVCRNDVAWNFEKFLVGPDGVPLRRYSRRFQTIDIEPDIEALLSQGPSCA
# Sequence of Metallo-beta-lactamase type 2 (Klebsiella pneumoniae) (C7C422 whole entry, looked up): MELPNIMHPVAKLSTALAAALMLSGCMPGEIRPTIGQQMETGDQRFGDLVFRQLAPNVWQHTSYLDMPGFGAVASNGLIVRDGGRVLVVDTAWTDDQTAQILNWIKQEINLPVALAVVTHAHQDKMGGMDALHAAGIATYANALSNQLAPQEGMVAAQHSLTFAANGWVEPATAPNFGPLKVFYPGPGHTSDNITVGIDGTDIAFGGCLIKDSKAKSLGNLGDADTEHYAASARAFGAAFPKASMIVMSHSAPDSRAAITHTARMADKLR
smiles,measurement,setting,value
COc1cc2[nH]c(C)c(CCN3CCN(c4ccccc4)CC3)c2cc1OC,Potency,[1],inactive
CCCC(=O)O[C@]1(C(=O)COC(=O)CC)[C@@H](C)C[C@H]2[C@@H]3CCC4=CC(=O)C=C[C@]4(C)[C@@]3(F)[C@@H](O)C[C@@]21C,Potency,[1],inactive
C=CCNC1=C2C[C@@H](C)C[C@H](OC)[C@H](O)[C@@H](C)/C=C(\C)[C@H](OC(N)=O)[C@@H](OC)/C=C\C=C(/C)C(=O)NC(=CC1=O)C2=O,Potency,[1],inactive
CC1(S(=O)(=O)O)CC(=O)c2ccccc2C1=O (configuration not stated),Potency,[1],2.02 µM (active)
Cc1ccc(/C(=C\CN2CCCC2)c2cccc(/C=C/C(=O)O)n2)cc1,Potency,[1],inactive
CCOc1ccc(N=C(C)Nc2ccc(OCC)cc2)cc1,Potency,[1],inactive
same,Potency,[2],inactive
NCCCC(=O)O,outcome,[3],inactive
same,Potency,[1],inactive
same,Potency,[2],inactive
COc1cc(C[C@@H]2NCCc3cc(O)c(O)cc32)cc(OC)c1OC,Potency,[1],inactive
same,Potency,[2],inactive
CC(=O)O[C@H]1C[C@@H]2CC[C@@H]3[C@H](CC[C@@]4(C)[C@H]3C[C@H](N3CC[N+](C)(C)CC3)[C@@H]4OC(C)=O)[C@@]2(C)C[C@@H]1N1CC[N+](C)(C)CC1,Potency,[1],inactive
same,Potency,[2],inactive
CC(C)(C)CC(=O)OCC(=O)[C@@]12OC(C)(C)O[C@@H]1C[C@H]1[C@@H]3CCC4=CC(=O)C=C[C@]4(C)[C@@]3(F)[C@@H](O)C[C@@]12C,Potency,[1],inactive
same,Potency,[2],inactive
O=C(O)c1cc2ccccc2c(Cc2c(O)c(C(=O)O)cc3ccccc23)c1O,Potency,[1],inactive
same,Potency,[2],inactive
CC(=O)OCC(=O)[C@@]1(O)[C@H](C)C[C@H]2[C@@H]3C[C@H](F)C4=CC(=O)C=C[C@]4(C)[C@H]3[C@@H](O)C[C@@]21C,Potency,[1],inactive
same,Potency,[2],inactive
CC#CCC(C)[C@H](O)/C=C/[C@@H]1[C@H]2c3cccc(CCCC(=O)O)c3O[C@H]2C[C@H]1O (some centres not stated),Potency,[1],inactive
same,Potency,[2],inactive
O=S(=O)(O)Oc1ccc(C(c2ccc(OS(=O)(=O)O)cc2)c2ccccn2)cc1,Potency,[1],inactive
same,Potency,[2],inactive
COc1ccc(CNCC(O)COc2ccc3[nH]c(=O)ccc3c2)cc1OC (configuration not stated),Potency,[1],inactive
same,Potency,[2],inactive
C[N+](C)(CCCCCC[N+](C)(C)C1c2ccccc2-c2ccccc21)C1c2ccccc2-c2ccccc21,Potency,[1],inactive
same,Potency,[2],inactive
O=C(Cc1cccc(OC(F)(F)F)c1)Nc1ccc(CCCCc2nnc(NC(=O)Cc3ccccn3)s2)nn1,Potency,[1],inactive
same,Potency,[2],inactive
COC(=O)Nc1cc(Nc2cc(NC3CC3)c3ncc(C#N)n3n2)c(Cl)c(N2CCN(C)CC2)c1,Potency,[1],inactive
same,Potency,[2],inactive
CC(C(=O)O)c1ccc(C2CCCCC2)c2ccccc12 (configuration not stated),Potency,[1],inactive
same,Potency,[2],15.8 µM (active)
CC(CC(c1ccccc1)c1ccccc1)NC(C)(C)C (configuration not stated),Potency,[1],inactive
same,Potency,[2],inactive
CCN1CCCC1CNC(=O)c1cc(S(=O)(=O)CC)ccc1OC (configuration not stated),Potency,[1],inactive
same,Potency,[2],inactive
CN[C@@H]1CCc2[nH]c3ccc(C(N)=O)cc3c2C1,Potency,[1],inactive
same,Potency,[2],inactive
CO/N=C(\C(=O)N[C@@H]1C(=O)N2C(C(=O)OCOC(=O)C(C)(C)C)=C(/C=C\c3scnc3C)CS[C@H]12)c1csc(N)n1,Potency,[1],4.53 µM (active)
same,Potency,[2],14.1 µM (active)
CSCC[C@H](NC(=O)[C@H](Cc1ccc(OS(=O)(=O)O)cc1)NC(=O)[C@@H](N)CC(=O)O)C(=O)NCC(=O)N[C@@H](Cc1c[nH]c2ccccc12)C(=O)N[C@@H](CCSC)C(=O)N[C@@H](CC(=O)O)C(=O)N[C@@H](Cc1ccccc1)C(N)=O,Potency,[1],inactive
same,Potency,[2],15.8 µM (active)
C1CNCCN1,Potency,[1],inactive
same,Potency,[2],inactive
CCCCCCCCCCCCCCCCCC(=O)OCCO,Potency,[1],inactive
same,Potency,[2],inactive
CNC[C@@H]1CC[C@@H](N)[C@@H](O[C@H]2[C@H](O)[C@@H](O[C@H]3OC[C@](C)(O)[C@H](NC)[C@H]3O)[C@H](N)C[C@@H]2N)O1,Potency,[1],inactive
same,Potency,[2],inactive
FC(F)(F)c1ccc(CNc2ccc(Cc3c[nH]c4ncc(Cl)cc34)cn2)cn1,Potency,[1],inactive
same,Potency,[2],inactive
NCCCNCCCCNC(=O)C(O)NC(=O)CCCCCCN=C(N)N (configuration not stated),Potency,[1],inactive
same,Potency,[2],inactive
OC(CN1CCCCC1)c1cc(-c2ccccc2)on1 (configuration not stated),Potency,[1],inactive
same,Potency,[2],inactive
NC(=O)c1cnc(N[C@@H]2CCCC[C@@H]2N)nc1Nc1cccc(-n2nccn2)c1,Potency,[1],inactive
same,Potency,[2],inactive
O=P(O)(O)OC(CO)CO,Potency,[1],inactive
same,Potency,[2],inactive
CCCN(CC)C(CC)C(=O)Nc1c(C)cccc1C (configuration not stated),Potency,[1],inactive
same,Potency,[2],inactive
CC(C)(S)C(=O)N[C@@H](CS)C(=O)O,Potency,[1],inactive
same,Potency,[2],inactive
CN=C(NC)NCc1ccccc1,Potency,[1],inactive
same,Potency,[2],inactive
CCN(CC)CCOC(=O)c1ccc(N)cc1Cl,Potency,[1],inactive
same,Potency,[2],inactive
O=C1C(c2[nH]c3ccc(S(=O)(=O)O)cc3c2O)=Nc2ccc(S(=O)(=O)O)cc21,Potency,[1],inactive
same,Potency,[2],inactive
CCOC(=O)[C@H](CCc1ccccc1)N[C@H]1CCCN2CCC[C@@H](C(=O)O)N2C1=O,Potency,[1],inactive
same,Potency,[2],inactive
C[C@@H]1COCCN1c1cc(=O)n2c(n1)N(Cc1cncc(Cl)c1)[C@H](C(F)(F)F)CC2,Potency,[1],inactive
same,Potency,[2],inactive
CN1CCN(CCCN2c3ccccc3Sc3ccccc32)CC1,Potency,[1],inactive
same,Potency,[2],inactive
NCCCC[C@H](NC(=O)[C@@H]1CCCN1C(=O)[C@@H]1CSSC[C@H](NC(=O)CNC(=O)CNC(=O)CN)C(=O)N[C@@H](Cc2ccc(O)cc2)C(=O)N[C@@H](Cc2ccccc2)C(=O)N[C@@H](CCC(N)=O)C(=O)N[C@@H](CC(N)=O)C(=O)N1)C(=O)NCC(N)=O (H-GGGCYFQNCPKG-NH2; disulfide 4-9),Potency,[1],inactive
same,Potency,[2],inactive
CCCCCCCC(=O)CC[C@@H]1[C@@H](C/C=C\CCCC(=O)OC(C)C)[C@@H](O)C[C@H]1O,Potency,[1],inactive
same,Potency,[2],inactive
Cc1ccc(C2(O)CCN(CCCC(=O)c3ccc(F)cc3)CC2)cc1,Potency,[1],inactive
same,Potency,[2],inactive
CCC(c1ccccc1)c1noc(CCN(CC)CC)n1 (configuration not stated),Potency,[1],inactive
same,Potency,[2],inactive
O=C(OCCO)c1ccccc1O,Potency,[1],inactive
same,Potency,[2],inactive
COc1ccc(CCNCC(O)COc2cccc(C)c2)cc1OC (configuration not stated),Potency,[1],inactive
same,Potency,[2],inactive
CCCCOC(=O)C(=O)Nc1cccc(-c2nn[nH]n2)c1,Potency,[1],inactive
same,Potency,[2],inactive
C[C@@H]1CN(CC(=O)N2CC(C)(C)c3ncc(Cc4ccc(F)cc4)cc32)[C@@H](CN2CCOC[C@H]2C)CN1,Potency,[1],inactive
same,Potency,[2],inactive
Cc1cccc(-c2[nH]ncc2-c2ccc(F)c(-c3cnn(CCO)c3)c2)n1,Potency,[1],inactive
same,Potency,[2],inactive
same,Potency,[4],inactive
same,Potency,[5],inactive
same,Potency,[6],inactive

# — PubChem BioAssay (NCATS)
